From PubChem BioAssay (NCATS)
Results filed as inconclusive are left out. Activity calls are given as the source filed them. Calls follow the shape of the dose curve; as a rule, active = well fitted inhibition curve with a large enough effect; inconclusive = small, poorly fitted or top-dose-only effect; inactive = flat fitted curve, though single readings scatter.

system: HaCat; test: Cytotoxic Profiling of Annotated Libraries Using Quantitative High-Throughput Screening (AID 1296008); conditions: Five cell lines viability, CellTiter-Glo ATP luminescence, 48-72 h; max response: stronger effect = lower value; also: nearly all actives have a fitted effect of over 60% in size
Outline: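 Compounds were pin-transferred onto cells and incubated 48 or 72 hr at 37 degree Celsius, 95% humidity. CellTiter-Glo was added, plates sat 10 min at room temperature, then ATP-coupled luminescence was imaged as the viability read-out.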

Row | Structure (SMILES) | outcome
1 | C=C1CCC2C(C)(C(=O)O)CCCC2(C)C1CC/C(C)=C\CO (stereo not given) | inactive
2 | CN[C@H](CNC(=O)N1CCC[C@@H]([C@@H](OCCNC(=O)OC)c2cccc(Cl)c2)C1)C[C@H]1CCCOC1 | inactive
3 | COc1cc(C2Oc3c(OC)cc(/C=C/C(=O)OC4CC(O)(C(=O)O)CC(O)C4O)cc3C2CO)ccc1O (stereo not given) | inactive
4 | CC[C@@H](C)[C@H](N)C(=O)N1Cc2ccccc2C1 | inactive
5 | CC(=O)OC1CC(C(C)(C)O)OC2CCC3(C)OC4=C(C(=O)C=C5C(C)C(OC(C)=O)C6(C)C(C)OC546)C(O)C3C12C (stereo not given) | inactive
6 | C[C@@H]1O[C@@H](O[C@H]2[C@H](O)[C@@H](O)[C@H](OC[C@H]3O[C@@H](OC(=O)[C@]45CCC(C)(C)C[C@H]4C4=CCC6[C@@]7(C)C[C@@H](O)[C@H](O)[C@@](C)(CO)C7[C@H](O)C[C@@]6(C)[C@]4(C)CC5)[C@H](O)[C@@H](O)[C@@H]3O)O[C@@H]2CO)[C@H](O)[C@H](O)[C@H]1O (stereo not given in full) | inactive
7 | CC1=CC(=O)C2C(C)(C)CCC[C@]2(C)[C@H]1CC[C@H](C)CC(=O)O (stereo not given in full) | inactive
8 | C[C@H]1CC(=O)C2=C(C1)C(O)C(O)[C@@]1(O)[C@H]2C(=O)c2cccc(O)c2[C@@H]1O (stereo not given in full) | inactive
9 | CC(=O)OC(C)(C)/C=C/C(=O)[C@](C)(O)C1[C@H](O)C[C@@]2(C)[C@@H]3CC=C4[C@@H](C[C@H](O[C@@H]5O[C@H](CO)[C@@H](O)[C@H](O)[C@H]5O)C(=O)C4(C)C)[C@]3(C)C(=O)C[C@]12C (stereo not given in full) | inactive
10 | CC1CC(=O)[C@]2(O)C(C(=O)OCCc3ccc(O)c(O)c3)=CO[C@@H](O[C@@H]3O[C@H](CO)[C@@H](O)[C@H](O)[C@H]3O)[C@H]12 (stereo not given in full) | inactive
